Results: paper PMC9911399, “Two distinct binding modes provide the RNA-binding protein RbFox with extraordinary sequence specificity”
Positions count from the first letter of the chain named. Over roughly 16,000 sequences, “ka relative to ugcaugu” has its median near 0.0091; the highest 2% begin near 0.032. Only a selection was taken, and the highest values are over-represented in it overall.

T1: RBFOX1 RRM (Homo sapiens, UniProt Q9NWB1 109-208)
T1 sequence: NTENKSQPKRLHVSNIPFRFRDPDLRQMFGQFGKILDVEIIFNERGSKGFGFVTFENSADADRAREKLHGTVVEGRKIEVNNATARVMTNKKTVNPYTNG

B1: AGCAGGG (DNA:RNA)
RNA: GGGAGACCGGAAUUCAGAUUGUCCAGCAGGGUUAAAUCCCGUCGUAGCCACCA
DNA 1: CAATCTGAATTCCGGTCTCCC
DNA 2: TGGTGGCTACGACGGGATT
B2: UGAGGUG (DNA:RNA)
RNA: B1 RNA with A25U, C27A, A28G, G30U
DNA 1: CAATCTGAATTCCGGTCTCCC
DNA 2: TGGTGGCTACGACGGGATT
B3: UCCGUAG (DNA:RNA)
RNA: B1 RNA with A25U, G26C, A28G, G29U, G30A
DNA 1: CAATCTGAATTCCGGTCTCCC
DNA 2: TGGTGGCTACGACGGGATT
B4: CGUAUGC (DNA:RNA)
RNA: B1 RNA with A25C, C27U, G29U, G31C
DNA 1: CAATCTGAATTCCGGTCTCCC
DNA 2: TGGTGGCTACGACGGGATT
B5: UGUAUGC (DNA:RNA)
RNA: B1 RNA with A25U, C27U, G29U, G31C
DNA 1: CAATCTGAATTCCGGTCTCCC
DNA 2: TGGTGGCTACGACGGGATT
B6: UGUAUUG (DNA:RNA)
RNA: B1 RNA with A25U, C27U, G29U, G30U
DNA 1: CAATCTGAATTCCGGTCTCCC
DNA 2: TGGTGGCTACGACGGGATT
B7: UUCUGCU (DNA:RNA)
RNA: B1 RNA with A25U, G26U, A28U, G30C, G31U
DNA 1: CAATCTGAATTCCGGTCTCCC
DNA 2: TGGTGGCTACGACGGGATT
B8: UGUAACC (DNA:RNA)
RNA: B1 RNA with A25U, C27U, G29A, G30C, G31C
DNA 1: CAATCTGAATTCCGGTCTCCC
DNA 2: TGGTGGCTACGACGGGATT
B9: AGGCGUG (DNA:RNA)
RNA: B1 RNA with C27G, A28C, G30U
DNA 1: CAATCTGAATTCCGGTCTCCC
DNA 2: TGGTGGCTACGACGGGATT
B10: ACCCAGU (DNA:RNA)
RNA: B1 RNA with G26C, A28C, G29A, G31U
DNA 1: CAATCTGAATTCCGGTCTCCC
DNA 2: TGGTGGCTACGACGGGATT
B11: GCAUGUC (DNA:RNA)
RNA: B1 RNA with A25G, G26C, C27A, A28U, G30U, G31C
DNA 1: CAATCTGAATTCCGGTCTCCC
DNA 2: TGGTGGCTACGACGGGATT
B12: GCACAUG (DNA:RNA)
RNA: B1 RNA with A25G, G26C, C27A, A28C, G29A, G30U
DNA 1: CAATCTGAATTCCGGTCTCCC
DNA 2: TGGTGGCTACGACGGGATT
B13: GCGCAUG (DNA:RNA)
RNA: B1 RNA with A25G, G26C, C27G, A28C, G29A, G30U
DNA 1: CAATCTGAATTCCGGTCTCCC
DNA 2: TGGTGGCTACGACGGGATT
B14: GCGCAUC (DNA:RNA)
RNA: GGGAGACCGGAAUUCAGAUUGUCCGCGCAUCUUAAAUCCCGUCGUAGCCACCA
DNA 1: CAATCTGAATTCCGGTCTCCC
DNA 2: TGGTGGCTACGACGGGATT
B15: AUGUGUG (DNA:RNA)
RNA: B1 RNA with G26U, C27G, A28U, G30U
DNA 1: CAATCTGAATTCCGGTCTCCC
DNA 2: TGGTGGCTACGACGGGATT
B16: GCAUAUG (DNA:RNA)
RNA: B14 RNA with G27A, C28U, C31G
DNA 1: CAATCTGAATTCCGGTCTCCC
DNA 2: TGGTGGCTACGACGGGATT
B17: GUCCGUC (DNA:RNA)
RNA: B14 RNA with C26U, G27C, A29G
DNA 1: CAATCTGAATTCCGGTCTCCC
DNA 2: TGGTGGCTACGACGGGATT
B18: GCGCGCA (DNA:RNA)
RNA: B14 RNA with A29G, U30C, C31A
DNA 1: CAATCTGAATTCCGGTCTCCC
DNA 2: TGGTGGCTACGACGGGATT
B19: GCAUGUG (DNA:RNA)
RNA: B14 RNA with G27A, C28U, A29G, C31G
DNA 1: CAATCTGAATTCCGGTCTCCC
DNA 2: TGGTGGCTACGACGGGATT
B20: CAAUGUA (DNA:RNA)
RNA: B1 RNA with A25C, G26A, C27A, A28U, G30U, G31A
DNA 1: CAATCTGAATTCCGGTCTCCC
DNA 2: TGGTGGCTACGACGGGATT
B21: CUCAACC (DNA:RNA)
RNA: B1 RNA with A25C, G26U, G29A, G30C, G31C
DNA 1: CAATCTGAATTCCGGTCTCCC
DNA 2: TGGTGGCTACGACGGGATT
B22: GAUGAAG (DNA:RNA)
RNA: B14 RNA with C26A, G27U, C28G, U30A, C31G
DNA 1: CAATCTGAATTCCGGTCTCCC
DNA 2: TGGTGGCTACGACGGGATT
B23: ACGCGCU (DNA:RNA)
RNA: B14 RNA with G25A, A29G, U30C, C31U
DNA 1: CAATCTGAATTCCGGTCTCCC
DNA 2: TGGTGGCTACGACGGGATT
B24: GAGAGCU (DNA:RNA)
RNA: B1 RNA with A25G, G26A, C27G, G30C, G31U
DNA 1: CAATCTGAATTCCGGTCTCCC
DNA 2: TGGTGGCTACGACGGGATT
B25: ACGUGAA (DNA:RNA)
RNA: B1 RNA with G26C, C27G, A28U, G30A, G31A
DNA 1: CAATCTGAATTCCGGTCTCCC
DNA 2: TGGTGGCTACGACGGGATT
B26: CGUCAAG (DNA:RNA)
RNA: B1 RNA with A25C, C27U, A28C, G29A, G30A
DNA 1: CAATCTGAATTCCGGTCTCCC
DNA 2: TGGTGGCTACGACGGGATT
B27: CCUGCAA (DNA:RNA)
RNA: B14 RNA with G25C, G27U, C28G, A29C, U30A, C31A
DNA 1: CAATCTGAATTCCGGTCTCCC
DNA 2: TGGTGGCTACGACGGGATT
B28: CUGAAUC (DNA:RNA)
RNA: B14 RNA with G25C, C26U, C28A
DNA 1: CAATCTGAATTCCGGTCTCCC
DNA 2: TGGTGGCTACGACGGGATT
B29: CUGAAUG (DNA:RNA)
RNA: B14 RNA with G25C, C26U, C28A, C31G
DNA 1: CAATCTGAATTCCGGTCTCCC
DNA 2: TGGTGGCTACGACGGGATT
B30: UGAUUGU (DNA:RNA)
RNA: B1 RNA with A25U, C27A, A28U, G29U, G31U
DNA 1: CAATCTGAATTCCGGTCTCCC
DNA 2: TGGTGGCTACGACGGGATT
B31: CCCUGAA (DNA:RNA)
RNA: B1 RNA with A25C, G26C, A28U, G30A, G31A
DNA 1: CAATCTGAATTCCGGTCTCCC
DNA 2: TGGTGGCTACGACGGGATT
B32: UGAAAUG (DNA:RNA)
RNA: B1 RNA with A25U, C27A, G29A, G30U
DNA 1: CAATCTGAATTCCGGTCTCCC
DNA 2: TGGTGGCTACGACGGGATT
B33: UGAAUGU (DNA:RNA)
RNA: B1 RNA with A25U, C27A, G29U, G31U
DNA 1: CAATCTGAATTCCGGTCTCCC
DNA 2: TGGTGGCTACGACGGGATT

Target: T1, RBFOX1 RRM
Experiment: EMSA; HiTS-Eq, 1 nM pool, 10 min; buffer printed only for the single-RNA assays: 10 mM Tris pH 7.5, 150 mM NaCl, 3.4 mM EDTA, 0.001% NP-40, 30 C
Settings: tags: His6 N-terminal (pET28a); label: 5' 32P
Procedure, shortened: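 Purified RbFox RRM, wild type or mutant, was incubated for 10 min in 50 µL with 1 nM of a 5′-radiolabelled RNA pool carrying 7 randomized nucleotides, whose flanks were annealed to DNA oligonucleotides, over a series of increasing protein concentrations. Unbound RNA was resolved on 8% native PAGE, cut out, reverse-transcribed, barcoded by PCR and sequenced on an Illumina HiSeq 2500. Relative association constants were derived from changes in read counts for each RNA species versus the control reaction and normalised to the cognate motif.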

**Q.** B1 was tested. Which binding signal did it give?
**A.** The binding signal was 0.0126 KA relative to UGCAUGU.

**Q.** For B2, which binding signal is on record?
**A.** The binding signal was 0.0201 KA relative to UGCAUGU.

**Q.** How did the binding signal turn out when B3 was run?
**A.** Its binding signal is 0.00757 KA relative to UGCAUGU.

**Q.** With B4 as the binder, how does the binding signal read?
**A.** The binding signal was 0.014 KA relative to UGCAUGU.

**Q.** Which binding signal does the source give for B5 here?
**A.** The binding signal was 0.0374 KA relative to UGCAUGU.

**Q.** How did the binding signal turn out when B6 was run?
**A.** The binding signal was 0.0262 KA relative to UGCAUGU.

**Q.** For B7, which binding signal is on record?
**A.** The binding signal was 0.0203 KA relative to UGCAUGU.

**Q.** For B8, which binding signal is on record?
**A.** Its binding signal is 0.00753 KA relative to UGCAUGU.

**Q.** How did the binding signal turn out when B9 was run?
**A.** The binding signal was 0.0157 KA relative to UGCAUGU.

**Q.** How did the binding signal turn out when B10 was run?
**A.** Its binding signal is 0.00233 KA relative to UGCAUGU.

**Q.** How did the binding signal turn out when B11 was run?
**A.** Its binding signal is 0.689 KA relative to UGCAUGU.

**Q.** For B12, which binding signal is on record?
**A.** The binding signal was 0.0141 KA relative to UGCAUGU.

**Q.** How did the binding signal turn out when B13 was run?
**A.** Its binding signal is 0.843 KA relative to UGCAUGU.

**Q.** B14 was tested. Which binding signal did it give?
**A.** Its binding signal is 0.0246 KA relative to UGCAUGU.

**Q.** For B15, which binding signal is on record?
**A.** The binding signal was 0.0208 KA relative to UGCAUGU.

**Q.** B16 was tested. Which binding signal did it give?
**A.** The binding signal was 0.00982 KA relative to UGCAUGU.

**Q.** With B17 as the binder, how does the binding signal read?
**A.** Its binding signal is 0.0149 KA relative to UGCAUGU.

**Q.** With B18 as the binder, how does the binding signal read?
**A.** The binding signal was 0.0238 KA relative to UGCAUGU.

**Q.** How did the binding signal turn out when B19 was run?
**A.** The binding signal was 0.8 KA relative to UGCAUGU.

**Q.** How did the binding signal turn out when B20 was run?
**A.** The binding signal was 0.00174 KA relative to UGCAUGU.

**Q.** How did the binding signal turn out when B21 was run?
**A.** The binding signal was 0.000946 KA relative to UGCAUGU.

**Q.** B22 was tested. Which binding signal did it give?
**A.** Its binding signal is 0.0183 KA relative to UGCAUGU.

**Q.** B23 was tested. Which binding signal did it give?
**A.** The binding signal was 0.00889 KA relative to UGCAUGU.

**Q.** With B24 as the binder, how does the binding signal read?
**A.** The binding signal was 0.016 KA relative to UGCAUGU.

**Q.** For B25, which binding signal is on record?
**A.** The binding signal was 0.00505 KA relative to UGCAUGU.

**Q.** Which binding signal does the source give for B26 here?
**A.** The binding signal was 0.0065 KA relative to UGCAUGU.

**Q.** For B27, which binding signal is on record?
**A.** The binding signal was 0.00899 KA relative to UGCAUGU.

**Q.** For B28, which binding signal is on record?
**A.** The binding signal was 0.00905 KA relative to UGCAUGU.

**Q.** How did the binding signal turn out when B29 was run?
**A.** Its binding signal is 0.0348 KA relative to UGCAUGU.

**Q.** B30 was tested. Which binding signal did it give?
**A.** The binding signal was 0.0253 KA relative to UGCAUGU.

**Q.** For B31, which binding signal is on record?
**A.** Its binding signal is 0.00426 KA relative to UGCAUGU.

**Q.** How did the binding signal turn out when B32 was run?
**A.** The binding signal was 0.0128 KA relative to UGCAUGU.

**Q.** For B33, which binding signal is on record?
**A.** The binding signal was 0.0386 KA relative to UGCAUGU.
